The record followed here is PubChem BioAssay (NCATS).

The structures appear in SMILES notation. Results filed as inconclusive are left out. Calls of active or inactive are those of the source. Unless noted, calls follow the shape of the dose curve; as a rule, active = well fitted curve in the direction sought with a large enough effect; inconclusive = small, poorly fitted or top-dose-only effect, or another doubt; inactive = no such curve, though single readings can be large; an effect the other way counts as inactive or inconclusive.

Assay [1] addresses Lysosomal acid glucosylceramidase (Homo sapiens) (UniProt P04062). Description: Glucocerebrosidase-p2 (AID 348; in the data active = potency below about 10 µM; also: potency is read from the fitted curve at half-maximal effect). To be noted: purified GBA, blue fluorogenic substrate, 40 min. The procedure, abridged:
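Normal human glucocerebrosidase (0.2 nM) with blue fluorogenic substrate (80 uM final) in citrate/phosphate pH 5.9 with 10mM sodium taurocholate, 0.01% tween-20; 40 min RT, NaOH/glycine stop; fluorescence Ex 365/Em 440; AC50 from a titration from 0.6 nM upwards.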

Assay [2] in a line: AP1 Signaling Pathway (AID 357; active = well fitted curve in either direction with a large enough effect, not every such curve was filed as active;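 also: ME-180 reporter cells stimulated with EGF at its EC50 level; % is scaled to controls: 0 for no effect and ±100 for the full control effect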). To be noted: ME-180 AP-1-bla reporter, EGF-induced, beta-lactamase ratio, 5 h; at 7.69 µM (top of the series) unless noted. A digest of the protocol:
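Titration-series screen for positive or negative modulators of EC50 EGF-induced signaling in ME-180 cells carrying an AP-1-driven beta-lactamase reporter. After 5 hours at 37 degrees Celsius, CCF4 460nm/530nm emission ratio gave %Activity; AC50 values derived.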

In assay [3] the target is Cytochrome P450 1A2 (Homo sapiens) (UniProt P05177). Description: p450-cyp1a2 (AID 410; calls by dose curve; also: potency is read from the fitted curve at half-maximal effect). The following applies: recombinant CYP1A2, luciferin-ME demethylation, luminescence; series mostly up to 57 µM. A digest of the protocol: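 Read-out is luminescence from luciferin produced by CYP1A2 demethylation of Luciferin-ME (100uM, at Km). Detection reagent stopped the 60 min NADPH-dependent reaction; signals were normalized to 57 uM furafylline.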
Chain of Cytochrome P450 1A2 (Homo sapiens) (P05177 whole entry, looked up): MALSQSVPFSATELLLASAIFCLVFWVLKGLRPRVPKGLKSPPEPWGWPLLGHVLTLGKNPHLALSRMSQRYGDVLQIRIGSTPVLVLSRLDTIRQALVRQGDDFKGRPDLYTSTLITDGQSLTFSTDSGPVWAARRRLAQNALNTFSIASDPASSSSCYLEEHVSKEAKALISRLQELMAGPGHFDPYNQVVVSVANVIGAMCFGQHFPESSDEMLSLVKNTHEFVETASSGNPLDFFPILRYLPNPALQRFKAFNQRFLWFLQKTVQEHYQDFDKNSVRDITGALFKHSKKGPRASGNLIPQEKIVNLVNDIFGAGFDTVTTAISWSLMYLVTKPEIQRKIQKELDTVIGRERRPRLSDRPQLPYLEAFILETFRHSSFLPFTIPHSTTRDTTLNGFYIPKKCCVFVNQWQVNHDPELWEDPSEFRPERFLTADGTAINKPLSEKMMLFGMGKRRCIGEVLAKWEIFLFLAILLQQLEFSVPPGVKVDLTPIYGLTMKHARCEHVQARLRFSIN

The nature of assay [4]: NFAT Signaling Pathway (AID 444; active = well fitted curve in either direction with a large enough effect, not every such curve was filed as active;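 also: carbachol stimulus at about its EC50 of 1 µM final; % is scaled to controls: 0 for no effect and ±100 for the full control effect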). The following applies: Jurkat NFAT-bla M1, carbachol, beta-lactamase ratio, 5 h; at 7.69 µM (top of the series) unless noted. A digest of the protocol:
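Jurkat cells with NFAT-driven β-lactamase reporter and co-expressed M1 receptor, stimulated with carbachol (final 1 uM, ~EC50), compound titration, 5 h at 37 °C. CCF4 loaded 1 h at RT; 460/530 nm ratio gave %activity and AC50.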

A short description of assay [5]: Stat Signaling Pathway (AID 446; active = well fitted curve in either direction with a large enough effect, not every such curve was filed as active;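 also: ME-180 cervical cancer cells given 40 pM IL-6 alongside compound; SIE-controlled beta-lactamase reporter measured as 460/530 nm FRET emission ratio; % is scaled to controls: 0 for no effect and ±100 for the full control effect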). The following applies: ME-180 SIE beta-lactamase reporter, IL-6 stimulated, 5 h; at 7.69 µM (top of the series) unless noted. The procedure, abridged:
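Compound effects on IL-6-induced STAT reporter activity were measured in ME-180 cells. After overnight culture, cells were co-treated with 40 pM IL-6 for 5 hrs before beta-lactamase substrate loading at room temperature.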

The target in assay [6] is Glucocorticoid receptor (Homo sapiens) (UniProt P04150). Description: GR-EFC Redistribution (AID 451; calls by dose curve; also: potency is read from the fitted curve at half-maximal effect). To be noted: CHO-K1 GR-EFC translocation, beta-gal luminescence, 2 h. A digest of the protocol: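 CHO-K1 cells expressing nuclear EA and GR-ED fragments of b-gal; compounds titrated up to 46 uM final, 2 h at 37 C. GR nuclear translocation read as complemented b-gal luminescence after 1 h RT detection.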
Chain of Glucocorticoid receptor (Homo sapiens) (P04150 whole entry, looked up, the tested form may be a part): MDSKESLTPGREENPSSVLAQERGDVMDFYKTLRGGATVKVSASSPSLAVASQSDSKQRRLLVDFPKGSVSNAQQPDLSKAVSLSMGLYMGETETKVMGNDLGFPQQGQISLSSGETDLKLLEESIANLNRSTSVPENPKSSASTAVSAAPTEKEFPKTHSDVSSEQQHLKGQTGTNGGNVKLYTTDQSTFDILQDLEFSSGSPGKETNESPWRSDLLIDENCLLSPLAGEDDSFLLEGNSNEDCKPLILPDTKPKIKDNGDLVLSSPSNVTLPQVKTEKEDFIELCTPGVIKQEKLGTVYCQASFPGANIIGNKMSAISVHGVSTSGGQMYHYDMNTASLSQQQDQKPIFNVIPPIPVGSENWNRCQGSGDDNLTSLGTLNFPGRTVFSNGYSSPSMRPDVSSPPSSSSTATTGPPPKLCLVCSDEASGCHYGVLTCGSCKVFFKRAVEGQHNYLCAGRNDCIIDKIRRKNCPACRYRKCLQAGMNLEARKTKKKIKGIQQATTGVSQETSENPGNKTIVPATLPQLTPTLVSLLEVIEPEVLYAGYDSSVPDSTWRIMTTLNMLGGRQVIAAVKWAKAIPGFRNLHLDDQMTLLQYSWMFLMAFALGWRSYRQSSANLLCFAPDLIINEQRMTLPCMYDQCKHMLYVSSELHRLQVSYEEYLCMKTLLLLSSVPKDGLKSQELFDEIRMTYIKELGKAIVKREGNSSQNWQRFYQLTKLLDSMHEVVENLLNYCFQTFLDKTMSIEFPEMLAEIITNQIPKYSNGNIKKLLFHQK

The target of assay [7] is Mitogen-activated protein kinase 10 (Mus musculus) (UniProt Q61831). Nature of the assay: JNK3 AlphaScreen Assay (AID 530; active = well fitted curve in either direction with a large enough effect, not every such curve was filed as active;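 also: kinase came from lysate of stimulated human HepG2 cells; signal reports phosphorylation of biotinylated GST-cJun 1-79 at Ser73 with 10 µM ATP; % is scaled to controls: 0 for no effect and ±100 for the full control effect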). The following applies: JNK3 lysate, c-Jun phosphorylation; series mostly up to 57.1 µM. A digest of the protocol:
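HepG2 lysate (IL-1b/TNFa pre-activated) + biotin-GST-cJun 1-79 + anti-pSer73 cJun; cpd titration, 15 min RT; ATP 10 uM start; Tris pH 7.6, MgCl2, DTT, vanadate; beads in EDTA buffer; AlphaScreen.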
(In Alpha technology, singlet oxygen from a donor bead excites a nearby acceptor bead.)

Assay [8] concerns the target 3',5'-cyclic-AMP phosphodiesterase 4B (Homo sapiens) (UniProt Q07343). Nature of the assay: qHTS Assay for Inhibitors of PDE-IV (AID 607; active = well fitted activation curve with a large enough effect in the main read-out, with a control signal flat, not every such curve was filed as active; also: % of control where 0% means no effect). To be noted: HEK293 ACTOne CNG channel cells, membrane potential fluorescence; series mostly up to 22.9 µM. The procedure, abridged:
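ACTOne HEK293 cells carry a modified cAMP-gated CNG channel and express endogenous PDE4; plated 1000 cells/well, compounds up to 22.9 uM final. Membrane-potential dye fluorescence (ex 535/em 590) was read; parental cells received 10 uM forskolin + 100 uM RO 20-1724.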

Assay [9] concerns the target Cytochrome P450 3A4 (Homo sapiens) (UniProt P08684). Description: qHTS Assay for Activators of Cytochrome P450 3A4 (AID 885). Also: nearly all actives have a fitted effect of over 65% in size. To be noted: recombinant CYP3A4, Luciferin-PPXE luminescence, 60 min; series mostly up to 57.1 µM. A digest of the protocol:
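CYP3A4 activity: Luciferin-PPXE O-dealkylation, 25uM substrate, 200mM KPO4, RT throughout. Read-out is luciferase luminescence; higher values reflect activation.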

Assay [10] can be described thus: qHTS Assay for Lipid Storage Modulators (AID 1519; calls by dose curve). The following applies: Drosophila S3 cells, BODIPY lipid droplet/cell ratio, laser cytometry, cells loaded with oleic acid; for activity change, negative = inhibition: at 57.5 µM (top of the series). The procedure, abridged: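 Cells seeded at 5,000 per well were treated with compounds over a concentration series and loaded with oleic acid (400 uM, as added). Lipid droplet fluorescence (488 nm excitation, 500-530 nm channel) was read by laser-scanning cytometry and normalized to 20 uM Triacsin C.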
A general note: qHTS replaces the single test concentration by a dilution series.

The target of assay [11] is Dual specificity protein kinase CLK4 (Homo sapiens) (UniProt Q9HAZ1). Nature of the assay: qHTS Assay for Inhibitors of CDC-like Kinase 4 (Kinase-Glo Assay) (AID 1770). Also: nearly all actives have a fitted effect of over 65% in size. Also: potency is read from the fitted curve at half-maximal effect. To be noted: recombinant Clk4, Kinase-Glo ATP depletion luminescence; series mostly up to 66.7 µM. The procedure, abridged:
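Luminescent ATP-depletion read-out (Kinase-Glo) after 4.5 h room-temperature reaction of Clk4 (25 nM final) with RS peptide (100 uM) and ATP (1 uM), pH 7.5 Tris buffer with MgCl2 and DTT.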

For assay [12] the target is unchanged. Nature of the assay: qHTS Assay for Inhibitors of CDC-like Kinase 4 (ADP-Glo Assay) (AID 1771). Also: nearly all actives have a fitted effect of over 70% in size. Also: potency is read from the fitted curve at half-maximal effect. The following applies: recombinant CLK4, ADP-Glo luminescence; series mostly up to 80 µM. The procedure, abridged:
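In this ADP-Glo format, 1 uM ATP and 100 uM RS peptide served as substrates for 25 nM Clk4 in Mg2+/EGTA/DTT/Triton buffer; reactions ran 1 hr at room temperature before luminescent ADP quantification.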

Assay [13] shares this target. Nature of the assay: qHTS Assay for Inhibitors of CDC-like Kinase 4 (ADP-FP Assay) (AID 1795). Also: nearly all actives have a fitted effect of over 60% in size. Also: potency is read from the fitted curve at half-maximal effect. The following applies: Transcreener ADP fluorescence polarization; series mostly up to 50 µM. The procedure, abridged:
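Kinase activity was measured as ADP production using Transcreener orange tracer (4 nM) and ADP antibody (1 ug/mL) fluorescence polarization, with ADP calculated from a calibration curve. The 1 h reaction contained 6.25 nM Clk4, 1 uM ATP and 100 uM RS peptide at pH 7.5 with Mg2+.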

Assay [14] concerns the target Ubiquitin carboxyl-terminal hydrolase 1 (Homo sapiens) (UniProt O94782). Nature of the assay: Inhibitors of USP1/UAF1: Pilot qHTS (AID 504865).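 Also: rhodamine fluorescence freed from ubiquitin-rhodamine substrate followed over time; top concentration of the series differs between compounds; % is scaled to controls: 0 for no effect and ±100 for the full control effect; nearly all actives have a fitted effect of over 35% in size.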 The following applies: purified USP1/UAF1, Ub-rhodamine cleavage fluorescence; series mostly up to 54.9 µM. A digest of the protocol: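 Deubiquitinase activity followed as kinetic rhodamine fluorescence release from 150 nM Ub-Rho. 1 nM USP1/UAF1 with compound, after 15 min room-temperature preincubation, in HEPES pH 7.8 buffer containing TCEP, EDTA, BSA and Tween-20.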

Assay [15] has as its target Glucocorticoid receptor (Homo sapiens) (UniProt P04150). Nature of the assay: GR-GFP Redistribution (AID 450;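 active = compounds whose dose series gives a full or clear partial fitted curve of increased nuclear translocation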; also: potency is read from the fitted curve at half-maximal effect). To be noted: U2OS GR-GFP nuclear translocation, laser cytometry, 2 h.
Assay [16] concerns the target Cytochrome P450 3A4 (Homo sapiens) (UniProt P08684). Nature of the assay: qHTS Assay for Inhibitors and Substrates of Cytochrome P450 3A4 (AID 884). Also: potency is read from the fitted curve at half-maximal effect; nearly all actives have a fitted effect of over 50% in size. To be noted: recombinant CYP3A4, Luciferin-PPXE luminescence; series mostly up to 57.1 µM. A digest of the protocol:
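Luminescent readout of luciferin produced by CYP3A4 (20 nM) dealkylation of Luciferin-PPXE, 25 uM (its KM). NADPH-driven reaction ran 60 min at RT after 10 min compound preincubation; data scaled to 57 uM ketoconazole as 100% inhibition.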

Assay [17] has as its target Cytochrome P450 2C19 (Homo sapiens) (UniProt P33261). Description: qHTS Assay for Inhibitors and Substrates of Cytochrome P450 2C19 (AID 899). Also: % is scaled to controls: 0 for no effect and ±100 for the full control effect; nearly all actives have a fitted effect of over 60% in size. The following applies: recombinant CYP2C19, luciferin-H EGE luminescence; series mostly up to 57.1 µM. A digest of the protocol:
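Signal comes from luciferase acting on luciferin released by CYP2C19-mediated hydroxylation of Luciferin-H EGE, 10uM (KM). Assay mix: 5nM enzyme, 50mM KPO4; 60 min at 37C with NADPH regeneration. Data normalized against 57uM ketoconazole.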

Assay [18] in a line: qHTS Assay for Identification of Small Molecule Agonists for Hypoxia Response Element Signaling Pathway (AID 914; active = well fitted activation curve with a large enough effect in the signal ratio, with a control signal flat, not every such curve was filed as active; the % refers to the signal ratio; also: % of control where 0% means no effect). To be noted: ME-180 (cervical carcinoma) HRE-bla reporter, beta-lactamase ratio, CoCl2, 17 h; activation: stronger effect = higher value. The procedure, abridged: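 Cells were plated overnight, pin-dosed with compound in a titration series, co-stimulated with EC50 CoCl2 and incubated 17 hours at 37 degrees Celsius. CCF4 substrate was then loaded, and AC50 values came from the 460nm/530nm ratio.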

The mark [19] stands for this setting: measured here: cell count channel max response.
Setting [20] is: measured here: lipid channel max response.

Chain of Lysosomal acid glucosylceramidase (Homo sapiens) (P04062 whole entry, looked up): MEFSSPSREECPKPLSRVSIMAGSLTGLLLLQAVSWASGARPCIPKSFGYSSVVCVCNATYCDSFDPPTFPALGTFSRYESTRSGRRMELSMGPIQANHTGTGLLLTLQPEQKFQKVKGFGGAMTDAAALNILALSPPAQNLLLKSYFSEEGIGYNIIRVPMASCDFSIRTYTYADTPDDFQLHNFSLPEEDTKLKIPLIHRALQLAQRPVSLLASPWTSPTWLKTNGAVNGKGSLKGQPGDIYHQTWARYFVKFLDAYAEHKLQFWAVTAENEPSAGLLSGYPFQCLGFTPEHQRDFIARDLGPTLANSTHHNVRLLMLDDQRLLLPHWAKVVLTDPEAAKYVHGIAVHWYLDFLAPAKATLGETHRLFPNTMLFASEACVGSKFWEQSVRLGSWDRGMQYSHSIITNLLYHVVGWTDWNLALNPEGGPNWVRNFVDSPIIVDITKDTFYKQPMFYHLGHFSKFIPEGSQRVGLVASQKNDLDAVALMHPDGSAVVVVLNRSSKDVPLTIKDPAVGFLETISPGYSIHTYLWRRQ
Chain of Dual specificity protein kinase CLK4 (Homo sapiens) (Q9HAZ1 whole entry, looked up): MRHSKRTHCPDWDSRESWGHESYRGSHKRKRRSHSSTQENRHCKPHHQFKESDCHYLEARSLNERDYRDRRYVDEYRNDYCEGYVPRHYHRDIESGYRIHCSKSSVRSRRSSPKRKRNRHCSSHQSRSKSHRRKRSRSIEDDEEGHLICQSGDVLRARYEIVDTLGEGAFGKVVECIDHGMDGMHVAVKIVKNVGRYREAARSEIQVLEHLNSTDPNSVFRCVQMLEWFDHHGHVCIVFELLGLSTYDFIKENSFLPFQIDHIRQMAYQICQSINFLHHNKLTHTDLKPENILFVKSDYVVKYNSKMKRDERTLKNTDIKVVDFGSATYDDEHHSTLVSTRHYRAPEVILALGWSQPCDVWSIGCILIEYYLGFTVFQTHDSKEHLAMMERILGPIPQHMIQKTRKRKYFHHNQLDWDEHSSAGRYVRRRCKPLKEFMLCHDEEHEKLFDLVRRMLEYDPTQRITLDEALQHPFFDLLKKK
Chain of Ubiquitin carboxyl-terminal hydrolase 1 (Homo sapiens) (O94782 whole entry, looked up): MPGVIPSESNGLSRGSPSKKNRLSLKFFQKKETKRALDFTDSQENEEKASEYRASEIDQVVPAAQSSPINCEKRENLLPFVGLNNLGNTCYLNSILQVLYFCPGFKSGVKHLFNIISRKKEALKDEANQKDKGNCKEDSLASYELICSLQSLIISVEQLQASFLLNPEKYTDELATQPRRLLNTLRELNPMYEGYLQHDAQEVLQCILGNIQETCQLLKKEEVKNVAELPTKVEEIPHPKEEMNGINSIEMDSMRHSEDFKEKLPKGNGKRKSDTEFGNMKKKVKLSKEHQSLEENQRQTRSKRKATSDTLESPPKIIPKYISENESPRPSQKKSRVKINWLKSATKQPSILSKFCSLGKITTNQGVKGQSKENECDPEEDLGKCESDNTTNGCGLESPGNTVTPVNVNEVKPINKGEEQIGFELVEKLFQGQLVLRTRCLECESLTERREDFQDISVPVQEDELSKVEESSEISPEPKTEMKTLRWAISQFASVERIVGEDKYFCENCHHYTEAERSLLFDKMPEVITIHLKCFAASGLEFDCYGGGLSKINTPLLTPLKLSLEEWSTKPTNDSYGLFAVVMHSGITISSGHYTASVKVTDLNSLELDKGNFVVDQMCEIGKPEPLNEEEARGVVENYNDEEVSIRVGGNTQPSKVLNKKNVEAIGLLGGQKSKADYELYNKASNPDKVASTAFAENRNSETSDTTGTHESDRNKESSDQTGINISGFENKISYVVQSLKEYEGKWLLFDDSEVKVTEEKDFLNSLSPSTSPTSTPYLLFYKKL
Chain of 3',5'-cyclic-AMP phosphodiesterase 4B (Homo sapiens) (Q07343 whole entry, looked up): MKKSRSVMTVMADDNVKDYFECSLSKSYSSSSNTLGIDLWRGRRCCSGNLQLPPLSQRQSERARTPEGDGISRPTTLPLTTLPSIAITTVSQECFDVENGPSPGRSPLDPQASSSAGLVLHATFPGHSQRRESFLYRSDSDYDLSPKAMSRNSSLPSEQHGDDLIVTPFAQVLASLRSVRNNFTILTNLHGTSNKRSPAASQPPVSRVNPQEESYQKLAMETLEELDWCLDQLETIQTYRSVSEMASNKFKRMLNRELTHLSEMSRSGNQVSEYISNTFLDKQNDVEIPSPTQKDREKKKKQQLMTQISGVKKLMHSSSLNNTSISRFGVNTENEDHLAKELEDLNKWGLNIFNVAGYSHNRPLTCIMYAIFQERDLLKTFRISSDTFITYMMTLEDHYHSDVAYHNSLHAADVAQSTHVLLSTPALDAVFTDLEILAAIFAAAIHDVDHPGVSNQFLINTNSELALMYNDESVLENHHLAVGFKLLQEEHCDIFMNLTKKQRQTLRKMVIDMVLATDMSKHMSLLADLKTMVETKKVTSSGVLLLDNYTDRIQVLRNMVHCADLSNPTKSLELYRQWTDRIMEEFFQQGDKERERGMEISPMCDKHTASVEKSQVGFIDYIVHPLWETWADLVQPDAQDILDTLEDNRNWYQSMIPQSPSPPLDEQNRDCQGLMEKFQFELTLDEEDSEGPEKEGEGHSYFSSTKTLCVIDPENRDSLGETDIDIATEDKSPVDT
Chain of Cytochrome P450 3A4 (Homo sapiens) (P08684 whole entry, looked up): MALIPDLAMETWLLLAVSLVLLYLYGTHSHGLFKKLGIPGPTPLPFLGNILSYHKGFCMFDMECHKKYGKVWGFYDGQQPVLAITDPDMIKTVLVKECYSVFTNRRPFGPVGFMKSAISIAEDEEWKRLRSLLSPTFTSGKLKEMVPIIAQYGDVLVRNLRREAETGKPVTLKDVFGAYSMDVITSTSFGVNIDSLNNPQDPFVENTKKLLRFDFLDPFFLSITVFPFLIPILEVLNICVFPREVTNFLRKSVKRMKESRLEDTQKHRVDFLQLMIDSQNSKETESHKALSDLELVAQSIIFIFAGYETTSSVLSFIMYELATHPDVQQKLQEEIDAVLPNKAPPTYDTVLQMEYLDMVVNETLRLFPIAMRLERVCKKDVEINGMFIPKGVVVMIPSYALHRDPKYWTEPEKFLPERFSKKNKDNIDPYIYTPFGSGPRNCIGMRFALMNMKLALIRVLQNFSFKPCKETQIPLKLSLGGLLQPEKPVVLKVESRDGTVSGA
Chain of Cytochrome P450 2C19 (Homo sapiens) (P33261 whole entry, looked up): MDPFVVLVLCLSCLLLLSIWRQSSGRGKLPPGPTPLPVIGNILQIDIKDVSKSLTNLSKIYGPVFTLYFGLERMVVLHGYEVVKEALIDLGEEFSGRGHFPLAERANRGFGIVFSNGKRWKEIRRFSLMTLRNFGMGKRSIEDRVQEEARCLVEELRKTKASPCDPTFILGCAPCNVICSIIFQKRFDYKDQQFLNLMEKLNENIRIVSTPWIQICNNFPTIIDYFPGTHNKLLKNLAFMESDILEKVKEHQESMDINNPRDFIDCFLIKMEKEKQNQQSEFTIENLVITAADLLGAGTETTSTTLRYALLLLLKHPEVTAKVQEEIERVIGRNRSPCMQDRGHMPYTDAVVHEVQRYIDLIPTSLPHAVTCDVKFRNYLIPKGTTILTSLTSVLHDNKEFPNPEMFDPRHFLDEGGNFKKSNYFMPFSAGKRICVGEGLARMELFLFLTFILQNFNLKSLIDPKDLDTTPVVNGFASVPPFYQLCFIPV

In the case of `CN1CCN(c2ncc3nc(-c4cn(C)c5ccccc45)c(=O)n(C)c3n2)CC1`, the Potency in assay [1] is > 11.4 µM (inactive); in assay [3], 31.6 µM (active); in assay [6] it was > 46 µM (inactive). Also, the activity change, negative = inhibition was -20.2% (inactive) in [2], 11.3% (inactive) in assay [4] and 2.17% (inactive) in [10]. For the same compound, the activity, negative = inhibition in [5] is 12.5% (inactive). The Potency entry in assay [7], in [8], in [9], in [11], in assay [12] and in assay [13] was “inactive” throughout. Further, in assay [14], the Potency result was “inactive”. The max response in [10] (setting [19]) was 7.27%; in [10] (setting [20]), 7.8%.
Regarding `CN1CCN(c2ncncc2-c2ccoc2)CC1`, the Potency was > 11.4 µM (inactive) in assay [1], > 46 µM (inactive) in assay [15], > 46 µM (inactive) in assay [6] and 7.94 µM (active) in assay [16]. In addition, the activity change, negative = inhibition in assay [2] is -0.0355% (inactive); in assay [4], -13% (inactive); in assay [10], 5.79% (inactive). In addition, the activity, negative = inhibition in [5] was -4.34% (inactive). For the same compound, the Potency entry in assay [7], in assay [8], in [9], in [17], in assay [11] and in [12] was “inactive” in each case. Further, the Potency result in assay [13] is “inactive”. For the same compound, the max response in [10] (setting [19]) was 23.7%; in assay [10] (setting [20]), 30.3%.
As to `CN1CCN(c2ncnc3ccc(-c4ccoc4)cc23)CC1`, the Potency in [1] is > 11.4 µM (inactive); in assay [15], > 46 µM (inactive); in assay [6] it was > 46 µM (inactive); in assay [11] it was 0.631 µM (active); in [12] it was 0.794 µM (active); in assay [13] it was 0.447 µM (active). In addition, the activity change, negative = inhibition was -22.9% (inactive) in [2], -23.1% (inactive) in assay [4] and 2.55% (inactive) in assay [10]. For the same compound, in [5], the activity, negative = inhibition was -0.925% (inactive). The Potency result in assay [7] and in assay [14] was “inactive” each time. Moreover, the max response worked out at 12.5% in assay [10] (setting [19]) and 2.82% in assay [10] (setting [20]).
For the compound `COc1cccc(-c2nc(NC3CCNCC3)c3ccccc3n2)c1`, the Potency in assay [1] is > 11.4 µM (inactive); in assay [3] it was 12.6 µM (active); in [6], > 46 µM (inactive); in assay [11] it was 11.2 µM (active); in assay [12] it was 11.2 µM (active); in [13], 12.6 µM (active). Besides, the activity change, negative = inhibition in [2] was 14.7% (inactive); in [4], 23.4% (inactive); in [10] it was 4.76% (inactive). The activity, negative = inhibition in assay [5] was 5.39% (inactive). For the same compound, the Potency result in assay [7], in [8], in assay [9] and in [14] was “inactive” throughout. Also, the max response in [10] (setting [19]) was 12.9%; in assay [10] (setting [20]) it was 4.05%.
Consider `CN1CCN(c2ncncc2-c2ccccc2Cl)CC1`, for which the Potency in assay [1] is > 11.4 µM (inactive); in [3], 2.51 µM (active); in [15] it was > 46 µM (inactive); in assay [6] it was > 46 µM (inactive); in assay [16], 1.58 µM (active). The activity change, negative = inhibition is -12.3% (inactive) in [2] and -1.74% (inactive) in assay [10]. Further, in assay [5], the activity, negative = inhibition was -1.1% (inactive). Besides, the Potency result in [7], in assay [8], in [9], in assay [11], in [12] and in assay [13] was “inactive” each time. Moreover, the Potency result in assay [14] was “inactive”. For the same compound, the activation in assay [18] was 4.87% (inactive). Also, the max response was determined as 8.31% in [10] (setting [19]) and 3.53% in assay [10] (setting [20]).
